# Reference: PubChem BioAssay AID624151 (Broad Institute, 2012)
# The whole screen tested about 28,000 compounds, of which about 410 (1.5%) were called active. For the sample, actives were picked, then their nearest neighbours and some compounds at random. Values without a mark were called inactive. Cut-off read from the data, not from the text of the source: active = activation above about 52%; inconclusive = no clear call, values can overlap the other calls; inactive = below that.
# Experiment: mutant p53 pathway re-activators, primary screen, cell-based, SW480, luciferase, single point, HTS (AID 624151)
# Settings: SW480 PUMA-promoter luciferase, p53 mutant reactivation; at 9.98 µM; hits give high values
row,Compound,activation
1,CN(c1ccc(C(=O)NCc2ccccn2)cc1)S(C)(=O)=O,5.75%
2,Cc1ccc(-c2nc3cc(NC(=O)COc4ccc([N+](=O)[O-])cc4)ccc3o2)cc1C,21.6%
3,CCCN(Cc1cc2cccc(C)c2[nH]c1=O)S(C)(=O)=O,-2.56%
4,C[C@@H]1CN([C@@H](C)CO)C(=O)c2c(c3ccccc3n2C)-c2ccccc2CO[C@@H]1CN(C)S(=O)(=O)CC(F)(F)F,6.74%
5,COc1cc([C@H](Cc2ccccc2)NC(C)=O)oc(=O)c1,12.8%
6,CCn1c(SCC(=O)Nc2ccc3c(c2)OCCO3)nnc1-c1ccncc1,-4.36%
7,O=C(CS(=O)(=O)Cc1ccccc1)Nc1cccnc1,-13.2%
8,COc1ccc2c(c1)C(=O)CC(c1ccccc1)O2 (stereo unspecified),60.3% (active)
9,CCOc1ccc(Cl)cc1S(=O)(=O)NC1CC(C)(C)NC(C)(C)C1,2.34%
10,CC(C)C#Cc1ccc2c(c1)O[C@@H](CN(C)Cc1ccncc1)[C@@H](C)CN([C@@H](C)CO)S2(=O)=O,-4.79%
11,COc1ccc(OC(C)C(=O)Nc2cccnc2)cc1 (stereo unspecified),-3.84%
12,COc1ccc(NC(=O)C(=O)NCC(=O)Nc2cccc(C(F)(F)F)c2)cc1,3.32%
13,Cc1ccc2nc(-c3ccc(Cl)c(NC(=O)COc4ccc(Br)cc4)c3)oc2c1,91.4% (active)
14,O=C(CS(=O)(=O)c1ccccc1)Nc1ccccc1O,7.6%
15,O=C(CN1CCOCC1)Nc1ccc(NC(=O)CN2CCOCC2)c(Cl)c1,-19.4%
16,COc1ccc(NC(=O)COc2cc(C)c(Br)c(C)c2)c([N+](=O)[O-])c1,-11.9%
17,Cc1cc(C)cc(OCC(=O)Nc2cccc(-c3nnc(-c4ccccc4)o3)c2)c1,90.4% (active)
18,CCn1c2ccccc2c2cc(NS(=O)(=O)c3ccccc3[N+](=O)[O-])ccc21,-0.615%
19,CC(C)(C)c1ccc(OCC(=O)Nc2cccc(NC(=O)c3ccccc3)c2)cc1,39.6%
20,COc1ccccc1-c1cnc2c(c1)C(=O)N([C@H](C)CO)C[C@H](C)[C@@H](CN(C)CC1CCOCC1)O2,5.27%
21,Cc1ccc(N(CC(O)CN2C(=O)NC(C)(C)C2=O)S(=O)(=O)c2ccccc2)cc1 (stereo unspecified),22.6%

row,Compound,activation
1,O=C(CSc1nnc(-c2ccco2)n1-c1ccccc1)Nc1ccc(F)cc1,7.08%
2,Nc1nnc(SCC(=O)Nc2ccc(F)c(Cl)c2)s1,-1.2%
3,C/C=C/c1ccc2c(c1)O[C@H](CN(C)C(=O)Cc1cccnc1)[C@@H](C)CN([C@H](C)CO)S2(=O)=O,-5.22%
4,C[C@@H]1CN([C@H](C)CO)C(=O)c2c(c3ccccc3n2C)-c2ccccc2CO[C@@H]1CN(C)C(=O)Nc1ccccc1,10.9%
5,C/C=C/c1ccc2c(c1)O[C@H](CN(C)Cc1cccc(F)c1)[C@H](C)CN([C@H](C)CO)S2(=O)=O,-12.7%
6,C[C@@H]1CN([C@H](C)CO)C(=O)c2cc(C#CC3(O)CCCC3)cnc2O[C@H]1CN(C)C(=O)C1CCC1,15%
7,COCC#Cc1cnc2c(c1)C(=O)N([C@H](C)CO)C[C@H](C)[C@@H](CN(C)C(=O)Nc1cc(F)ccc1F)O2,13.3%
8,COc1ccc(S(=O)(=O)N(C)CC(=O)Nc2ccc3c(c2)OCCO3)cc1OC,-12.9%
9,C/C=C/c1cnc2c(c1)C(=O)N([C@@H](C)CO)C[C@H](C)[C@@H](CN(C)C(=O)C1CC1)O2,-5.73%
10,CCCN(C)C[C@H]1Oc2ncc(C#CCOC)cc2C(=O)N([C@@H](C)CO)C[C@H]1C,6.77%
11,COc1ccc(OC)c2c1CC(C)(C)N=C2SC,-18.5%
12,CC(=O)Nc1ccc(NC(=O)COc2ccccc2C(=O)Nc2cccc(Cl)c2Cl)cc1,-38.7%
13,N#Cc1c(NC(=O)CCn2cnc3ccccc3c2=O)sc2c1CCCC2,4.75%
14,Cn1nnc(NC(=O)COc2ccc(Cl)cc2Cl)n1,70.8% (active)
15,O=C(c1ccccc1Br)N1CCN(c2ccc([N+](=O)[O-])c(NCc3cccnc3)c2)CC1,1.31%
16,COc1ccc(C(=O)Nc2cc(C)ccc2NC(=O)COc2ccccc2)cc1,28%
17,O=C(CN(C1CCCCC1)S(=O)(=O)c1ccc(Cl)cc1)Nc1ccccc1C(F)(F)F,3.31%
18,CCOC(=O)c1c(NC(=S)Nc2cnccn2)sc2c1CCCCCC2,-14.1%
19,COCCNC(=O)C[C@@H]1C[C@@H]2c3cc(NC(=O)Nc4ccc(C(F)(F)F)cc4)ccc3O[C@@H]2[C@@H](CO)O1,11.3%
20,CCCNC(=O)N(C)C[C@@H]1Oc2ncc(-c3cccc(C#N)c3)cc2C(=O)N([C@@H](C)CO)C[C@H]1C,0.271%
21,CCOc1ccc2c(=O)c(Oc3ccccc3Br)coc2c1,53.9% (active)

row,Compound,activation
1,CS(=O)(=O)N(CC(=O)Nc1ccc(Br)cc1)c1cc(Cl)c(Cl)cc1Cl,-23.8%
2,COc1ccccc1CC(=O)Nc1ccc(-c2nnc(-c3ccc(C)cc3)o2)cc1,-31.3%
3,COCC#Cc1cnc2c(c1)C(=O)N([C@@H](C)CO)C[C@@H](C)[C@H](CN(C)C(=O)c1cnccn1)O2,2.72%
4,CCCNC(=O)N(C)C[C@@H]1Oc2ncc(-c3ccccc3F)cc2C(=O)N([C@@H](C)CO)C[C@H]1C,16.1%
5,CCCNC(=O)C[C@H]1C[C@@H]2c3cc(NS(=O)(=O)c4cccc(OC)c4)ccc3O[C@@H]2[C@@H](CO)O1,9.83%
6,COc1cccc2cc(C(=O)C3C(=O)C(=O)N(CCN4CCOCC4)C3c3ccc(F)cc3)oc12 (stereo unspecified),4.69%
7,Cc1sc2ncnc(SCC(=O)Nc3ccccc3)c2c1-c1ccccc1,-11.3%
8,COc1ccc(NC(=O)CSc2nnnn2C)cc1Cl,47.7%
9,CCOc1ccc(OCC(=O)Nc2cc(C)c(Cl)cc2OC)cc1,8.21%
10,O=C1c2ccccc2C(=O)N1CCCn1c2ccccc2c2nc3ccc([N+](=O)[O-])cc3cc21,9.36%
11,Cn1nc(CC(=O)Nc2ccc3c(c2)oc2ccccc23)c2ccccc2c1=O,-34.2%
12,CNC[C@H]1Oc2cc(C#CC(C)(C)O)ccc2S(=O)(=O)N([C@@H](C)CO)C[C@@H]1C,15.9%
13,CS(=O)(=O)N(CC(=O)Nc1ccccc1C(=O)N1CCOCC1)c1ccc(I)cc1,9.09%
14,Cc1ccc(NC(=O)CCCN2C(=O)c3ccccc3C2=O)cc1,11.8%
15,C[C@@H]1CN([C@H](C)CO)S(=O)(=O)c2ccc(-c3cncnc3)cc2O[C@H]1CN(C)C(=O)Cc1ccccc1,-1.41%
16,C[C@@H]1CN([C@H](C)CO)C(=O)c2c(c3ccccc3n2C)-c2ccccc2CO[C@H]1CN(C)S(=O)(=O)c1ccccc1F,1.72%
17,C[C@@H]1CN([C@@H](C)CO)C(=O)c2cc(/C=C/c3ccccc3)cnc2O[C@H]1CN(C)C(=O)Nc1ccc(C(F)(F)F)cc1,-18.8%
18,Cc1cccc(NC(=O)CSc2nnc3c4ccccc4nc(-c4ccccc4)n23)c1,13.8%
19,C[C@@H]1CCCCO[C@@H](CN(C)S(=O)(=O)c2cn(C)cn2)[C@H](C)CN([C@H](C)CO)C(=O)c2cc(NC(=O)NC3CCCCC3)ccc2O1,17%
20,CCCNC(=O)N(C)C[C@@H]1Oc2ncc(-c3cccc(C#N)c3)cc2C(=O)N([C@@H](C)CO)C[C@@H]1C,2.46%
21,C[C@H](CO)N1C[C@H](C)[C@H](CN(C)Cc2cccc(C(=O)O)c2)Oc2ncc(-c3ccccc3F)cc2C1=O,5.45%

row,Compound,activation
1,CCCNC(=O)N(C)C[C@H]1Oc2ncc(-c3ccccc3F)cc2C(=O)N([C@@H](C)CO)C[C@H]1C,1.17%
2,CCCC#Cc1ccc2c(c1)O[C@@H](CN(C)CC1CC1)[C@@H](C)CN([C@H](C)CO)S2(=O)=O,1.22%
3,Cc1cc(C)c2oc(-c3cccc(NC(=O)COc4ccc(Br)cc4)c3C)nc2c1,-29.6%
4,O=C(CSc1nnc2ccc3ccccc3n12)Nc1ccc2c(c1)OCCO2,64.7% (active)
5,CCOc1csc2nc(C)cc(C)c12,7.54%
6,Cc1ccc(-c2nnc(SCC(=O)Nc3ccccc3OC(F)F)o2)cc1,102% (active)
7,Cc1nc(SCC(=O)Nc2ccc(C(=O)O)cc2)[nH]c(=O)c1C,-11.8%
8,COc1ccc(S(=O)(=O)N(C)C[C@H]2OCCCC[C@@H](C)Oc3ccc(NC(=O)NC(C)C)cc3C(=O)N([C@H](C)CO)C[C@H]2C)cc1,-3.86%
9,O=C(Nc1ccc(-c2nc3ccccc3o2)c(O)c1)c1ncn[nH]1,-35%
10,C[C@H]1CN([C@@H](C)CO)C(=O)c2cc(-c3ccc(C#N)cc3)cnc2O[C@@H]1CN(C)Cc1ccncc1,-0.372%
11,O=C(CSc1nnc(-c2ccc(Br)cc2)o1)Nc1ccc2ccccc2c1,-20.7%
12,C/C=C/c1cnc2c(c1)C(=O)N([C@H](C)CO)C[C@H](C)[C@@H](CN(C)C(=O)c1cccc(F)c1)O2,0.956%
13,CCCC#Cc1cnc2c(c1)C(=O)N([C@H](C)CO)C[C@@H](C)[C@@H](CN(C)C(=O)Nc1ccccc1OC)O2,-6.47%
14,COc1ccc(NC(=O)Nc2ccc3c(c2)[C@@H]2C[C@H](CC(=O)N[C@@H](C)c4ccccc4)O[C@@H](CO)[C@@H]2O3)cc1,-6.79%
15,Cc1ccc(C)c(OCC(=O)Nc2ccccc2C#N)c1,121% (active)
16,CC(=O)c1cccc(NC(=O)C(C)N(c2ccc(C)cc2)S(C)(=O)=O)c1 (stereo unspecified),0.89%
17,Cc1cc(C)c2oc(-c3ccc(C)c(NC(=O)COc4ccccc4C)c3)nc2c1,-4.75%
18,COc1cc(NC(=S)NCCN2CCOCC2)c(OC)cc1Cl,-5.79%
